For seven compounds, outcome and AC50 results are on record in PubChem BioAssay (EPA / NIEHS).

Test [1] in a line: ATG_GRE_CIS: Attagene CIS-FACTORIAL HepG2 Assay for human Glucocorticoid Response Elements (GRE) (AID 2282947). To be noted: HepG2 GRE cis-reporter, Attagene multiplex mRNA; actives raise or lower the signal. A digest of the protocol: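 HepG2, transient cis-reporter transfection, 24 h. Reporter mRNA: RT-PCR then CE, fluorescence. Fit both directions vs DMSO.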
The nature of test [2]: ATG_ISRE_CIS: Attagene CIS-FACTORIAL HepG2 Assay for human Interferon Regulatory Factor 1 (IRF1) binding to an Interferon-Stimulated Response Element (ISRE) (AID 2282948). The settings on record: HepG2 ISRE cis-reporter (Attagene), mRNA transcription readout; actives raise or lower the signal. In outline: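 Multiplexed mRNA reporter readout in human liver HepG2 cells: cis-element-driven reporters transfected, compound added for 24 h, transcripts amplified, fluorescently labelled and sized by capillary electrophoresis; curve fitting bidirectional against DMSO.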

Test [3] can be described thus: ATG_M_32_CIS: Attagene CIS-FACTORIAL HepG2 Assay for M32 Transcription Factor (Internal Marker) (AID 2282949).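 Note: background control marker of the multiplexed CIS panel rather than a real target.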 To be noted: HepG2 Attagene cis-factorial M32 reporter, mRNA; actives raise or lower the signal. A digest of the protocol:
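Using DMSO as baseline, bidirectional curve fits were applied to reporter mRNA signals. These came from transiently transfected HepG2 cells exposed for 24 h, with RNA analysed by RT-PCR, FAM primer extension, HpaI digestion and CE.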

Test [4] is described as follows: ATG_M_06_CIS: Attagene CIS-FACTORIAL HepG2 Assay for M06 Transcription Factor (Internal Marker) (AID 2282950). The settings on record: HepG2 Attagene CIS-FACTORIAL M06 internal marker reporter; actives raise or lower the signal. In outline: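 Steps: transfect HepG2 with multiplexed cis-element reporter constructs; dose chemical 24 h; extract RNA with DNase treatment; reverse-transcribe, PCR-amplify, 6-FAM label, HpaI digest; separate fragments by capillary electrophoresis. Activity fitted both directions versus DMSO.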

In test [5] the target is Hepatocyte nuclear factor 6 (Homo sapiens) (UniProt Q9UBC0). Nature of the test: ATG_HNF6_CIS: Attagene CIS-FACTORIAL HepG2 Assay for human Hepatocyte Nuclear Factor 6 (HNF6) (AID 2282952). The settings on record: HepG2 Attagene cis-factorial HNF6 reporter transcription; actives raise or lower the signal. A digest of the protocol: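 Activity values derive from bidirectional fitting against DMSO of reporter mRNA levels, measured by capillary electrophoresis of labelled RT-PCR products from HepG2 cells exposed 24 h.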
Sequence of Hepatocyte nuclear factor 6 (Homo sapiens) (Q9UBC0 whole entry, looked up): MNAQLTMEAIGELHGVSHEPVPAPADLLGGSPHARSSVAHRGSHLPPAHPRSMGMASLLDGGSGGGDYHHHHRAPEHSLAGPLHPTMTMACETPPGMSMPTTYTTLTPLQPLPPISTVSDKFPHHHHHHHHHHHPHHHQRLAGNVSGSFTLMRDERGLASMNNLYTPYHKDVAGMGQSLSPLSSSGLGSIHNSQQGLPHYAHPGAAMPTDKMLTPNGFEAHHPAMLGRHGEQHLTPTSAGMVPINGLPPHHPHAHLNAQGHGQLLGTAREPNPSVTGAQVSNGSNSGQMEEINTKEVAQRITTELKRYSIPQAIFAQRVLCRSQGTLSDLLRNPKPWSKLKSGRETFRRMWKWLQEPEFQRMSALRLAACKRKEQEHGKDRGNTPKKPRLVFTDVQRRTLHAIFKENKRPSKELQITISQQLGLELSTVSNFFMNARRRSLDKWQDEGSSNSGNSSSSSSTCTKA

Test [6] concerns the target Heat shock factor protein 1 (Homo sapiens) (UniProt Q00613). Nature of the test: ATG_HSE_CIS: Attagene CIS-FACTORIAL HepG2 Assay for human Heat Shock Transcription Factor 1 (HSE) (AID 2282953). The settings on record: HepG2 HSE cis-reporter, Attagene RNA transcription; actives raise or lower the signal. In outline: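 Cells were transfected with cis-element-driven reporter constructs, dosed for 24 h, then total RNA was reverse-transcribed and reporter cDNA amplified, FAM-labelled and digested with HpaI. Fragments were resolved by capillary electrophoresis; gain or loss was fitted against DMSO.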

A short description of test [7]: ATG_MRE_CIS: Attagene CIS-FACTORIAL HepG2 Assay for human Metal Responsive Element (MRE) (AID 2282954). The settings on record: HepG2 MRE cis-reporter transcription, Attagene multiplex; actives raise or lower the signal. In outline: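 Readout: capillary electrophoresis of 6-FAM-labelled, HpaI-digested RT-PCR reporter products. System: HepG2 cells carrying transient multiplexed cis reporters, dosed 24 h. Analysis: bidirectional fit, DMSO baseline.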

The nature of test [8]: ATG_PBREM_CIS: Attagene CIS-FACTORIAL HepG2 Assay for human Phenobarbital-responsive Enhancer Module (PBREM) (AID 2282955). The settings on record: HepG2 PBREM cis-reporter, Attagene multiplexed transcription; actives raise or lower the signal. In outline:
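Transfected liver-derived HepG2 cells exposed 24 h; PBREM reporter transcript quantified via RT-PCR and capillary electrophoresis, with activity in either direction referenced to DMSO.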

Test [9] has as its target Paired box protein Pax-6 (Homo sapiens) (UniProt P26367). Nature of the test: ATG_Pax6_CIS: Attagene CIS-FACTORIAL HepG2 Assay for human Paired Box 6 (PAX6) (AID 2282956). To be noted: HepG2 CIS-FACTORIAL PAX6 reporter transcription, RNA readout; actives raise or lower the signal. A digest of the protocol: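 Fluorescent RT-PCR products separated by capillary electrophoresis report PAX6-linked promoter mRNA in HepG2 cells 24 h post-dose. Curves fitted bidirectionally, DMSO as negative control.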

Test [10] in a line: ATG_PXRE_CIS: Attagene CIS-FACTORIAL HepG2 Assay for human Pregnane X Receptor Element (PXRE) (AID 2282957). The settings on record: HepG2 Attagene CIS-FACTORIAL PXRE reporter, mRNA; actives raise or lower the signal. A digest of the protocol: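 Fluorescent capillary electrophoresis of amplified reporter cDNA gave the signal, collected 24 h after dosing HepG2 cells that held transfected cis-element reporter constructs.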

A short description of test [11]: ATG_PPRE_CIS: Attagene CIS-FACTORIAL HepG2 Assay for human Peroxisome Proliferator-activated Response Element (PPRE) (AID 2282958). To be noted: HepG2 PPRE cis-element reporter, Attagene transcription factor profiling; actives raise or lower the signal. In outline:
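Measured endpoint: PPRE-controlled reporter mRNA, detected by RT-PCR and capillary electrophoresis fluorescence, from transiently transfected HepG2 cells 24 h after dosing. Curves fitted in both directions using DMSO baseline.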

A short description of test [12]: ATG_Sox_CIS: Attagene CIS-FACTORIAL HepG2 Assay for human SRY-box transcription factor (SOX) (AID 2282960). To be noted: HepG2 Attagene cis-factorial SOX reporter, mRNA; actives raise or lower the signal. A digest of the protocol: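 Gain- or loss-of-signal endpoint, fitted bidirectionally with DMSO as negative control. Based on reporter mRNA from transfected HepG2 cells harvested 24 h post-treatment and quantified via RT-PCR and capillary electrophoresis.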

Test [13] deals with Transcription factor Sp1 (Homo sapiens) (UniProt P08047). Nature of the test: ATG_Sp1_CIS: Attagene CIS-FACTORIAL HepG2 Assay for human Specificity Protein 1 (Sp1) (AID 2282961). The settings on record: HepG2 Sp1 cis-reporter transcription, actives raise or lower the signal. A digest of the protocol: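 Endpoint reflects endogenous Sp1 transcriptional activity, not an exogenous fusion protein: HepG2 cells with transfected cis-regulated reporters, 24 h dosing, RT-PCR/capillary electrophoresis mRNA read-out, DMSO-normalised bidirectional fit.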
Sequence of Transcription factor Sp1 (Homo sapiens) (P08047 whole entry, looked up, the tested form may be a part): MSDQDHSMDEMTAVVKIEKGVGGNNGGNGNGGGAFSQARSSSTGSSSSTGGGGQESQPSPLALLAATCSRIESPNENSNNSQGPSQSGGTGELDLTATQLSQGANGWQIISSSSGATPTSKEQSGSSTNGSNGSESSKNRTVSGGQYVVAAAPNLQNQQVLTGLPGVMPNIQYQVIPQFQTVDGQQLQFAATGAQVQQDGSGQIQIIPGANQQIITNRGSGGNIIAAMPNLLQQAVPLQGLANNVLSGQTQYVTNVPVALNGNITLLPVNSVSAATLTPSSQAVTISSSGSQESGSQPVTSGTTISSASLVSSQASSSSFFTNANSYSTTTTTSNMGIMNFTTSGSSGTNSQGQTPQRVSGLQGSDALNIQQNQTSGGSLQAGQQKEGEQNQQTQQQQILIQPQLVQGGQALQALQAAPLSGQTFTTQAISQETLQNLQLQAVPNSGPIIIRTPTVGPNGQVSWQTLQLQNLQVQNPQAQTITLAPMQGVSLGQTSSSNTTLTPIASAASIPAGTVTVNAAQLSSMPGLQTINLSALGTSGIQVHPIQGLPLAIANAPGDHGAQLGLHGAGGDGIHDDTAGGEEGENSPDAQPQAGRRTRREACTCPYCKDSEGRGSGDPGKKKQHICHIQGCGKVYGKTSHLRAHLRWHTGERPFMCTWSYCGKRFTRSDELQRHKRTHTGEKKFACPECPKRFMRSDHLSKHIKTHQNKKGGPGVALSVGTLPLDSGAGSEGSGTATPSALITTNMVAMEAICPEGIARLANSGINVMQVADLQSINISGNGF

Test [14] in a line: ATG_SREBP_CIS: Attagene CIS-FACTORIAL HepG2 Assay for human Sterol Regulatory Element Binding (SREBP) (AID 2282962). The settings on record: HepG2 Attagene cis-factorial SREBP reporter, mRNA; actives raise or lower the signal. A digest of the protocol:
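Endogenous factor activity is measured in HepG2 through multiplexed reporter units under cis-element control. Following a 24 h incubation, reporter transcripts are reverse-transcribed, PCR-amplified and sized by capillary electrophoresis; activity is fitted in both directions relative to DMSO.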

Test [15] has as its target Signal transducer and activator of transcription 3 (Homo sapiens) (UniProt P40763). Nature of the test: ATG_STAT3_CIS: Attagene CIS-FACTORIAL HepG2 Assay for human Signal Transducer and Activator of Transcription 3 (STAT3) (AID 2282963). To be noted: HepG2, Attagene cis-factorial STAT3 reporter transcription; actives raise or lower the signal. A digest of the protocol: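 Uses human liver HepG2 transiently carrying cis-regulated reporter transcription units. Following 24 h dosing, reporter mRNA induction was detected by RT-PCR and capillary electrophoresis, analysed bidirectionally versus DMSO.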

In test [16] the target is Hypoxia-inducible factor 1-alpha (Homo sapiens) (UniProt Q16665). Nature of the test: ATG_HIF1a_CIS: Attagene CIS-FACTORIAL HepG2 Assay for human Hypoxia Inducible Factor 1 (HIF1A) (AID 2282951). The settings on record: HepG2 Attagene cis-factorial HIF1a reporter transcription; actives raise or lower the signal. A digest of the protocol:
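Dosed 24 h, transfected HepG2 cells yielded total RNA whose reporter transcripts were RT-PCR-amplified and sized by capillary electrophoresis using fluorescent labelling; DMSO defined baseline, with gain and loss of signal both fitted.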

A short description of test [17]: ATG_TA_CIS: Attagene CIS-FACTORIAL HepG2 Assay for human TA Basal Promoter (AID 2282964). To be noted: HepG2 Attagene CIS-factorial TA basal promoter reporter; actives raise or lower the signal. A digest of the protocol: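 Steps: transfect HepG2 with MRTUs; dose 24 h; isolate RNA, DNase-treat, reverse-transcribe; PCR and FAM-label reporter cDNA; digest with HpaI 2h at 37 C; run capillary electrophoresis. Activity fitted both directions against DMSO.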

Test [18] can be described thus: ATG_TCF_b_cat_CIS: Attagene CIS-FACTORIAL HepG2 Assay for human T-Cell-Factor with beta-catenin (TCF/b-cat) (AID 2282965). The settings on record: HepG2 TCF/beta-catenin cis-reporter transcription, actives raise or lower the signal. In outline: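 HepG2 cells transiently transfected with multiple cis-promoter-regulated reporter transcription units, so endogenous transcription factor activity is measured. Reporter mRNA read 24 hours after dosing by RT-PCR, fluorescent labelling and capillary electrophoresis; bidirectional fitting against DMSO.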

Test [19] deals with Bile acid receptor (Homo sapiens) (UniProt Q96RI1). Nature of the test: ATG_IR1_CIS: Attagene CIS-FACTORIAL HepG2 Assay for human Nuclear Receptor Subfamily 1 Group H Member 4 (NR1H4), IR1 submotif (AID 2282946). To be noted: IR1 reporter transcription, actives raise or lower the signal. In outline: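 Readout: reporter transcript levels by RT-PCR with fluorescent capillary electrophoresis, from HepG2 cells transiently transfected with multiplexed cis-regulated reporters and dosed 24 h. Gain- or loss-of-signal fitted versus DMSO negative control.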
Sequence of Bile acid receptor (Homo sapiens) (Q96RI1 whole entry, looked up): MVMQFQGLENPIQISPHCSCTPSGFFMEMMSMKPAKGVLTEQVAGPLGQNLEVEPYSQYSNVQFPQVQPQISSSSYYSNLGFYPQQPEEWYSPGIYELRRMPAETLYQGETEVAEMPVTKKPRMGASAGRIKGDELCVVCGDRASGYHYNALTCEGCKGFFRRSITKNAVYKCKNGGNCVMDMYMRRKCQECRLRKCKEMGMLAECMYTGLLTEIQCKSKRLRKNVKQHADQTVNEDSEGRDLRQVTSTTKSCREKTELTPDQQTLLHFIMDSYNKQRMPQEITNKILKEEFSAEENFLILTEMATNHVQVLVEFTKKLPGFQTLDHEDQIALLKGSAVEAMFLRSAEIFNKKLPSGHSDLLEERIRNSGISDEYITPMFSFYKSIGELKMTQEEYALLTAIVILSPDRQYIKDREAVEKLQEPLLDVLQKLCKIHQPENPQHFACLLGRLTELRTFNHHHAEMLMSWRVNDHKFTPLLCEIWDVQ

A short description of test [20]: ATG_RORE_CIS: Attagene CIS-FACTORIAL HepG2 Assay for human RAR-related Orphan Receptor Element (RORE) (AID 2282959). The settings on record: HepG2 Attagene cis-factorial RORE reporter, mRNA; actives raise or lower the signal. In outline: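 Transiently transfected HepG2 reporter cells were treated 24 h. Reporter transcripts were detected by RT-PCR and capillary electrophoresis, with bidirectional fitting against DMSO.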

One may read the AC50 as the concentration at which the activity in the assay is half-maximal.

Active and inactive are the calls of the source. Rule for the calls: active = hit-call score of the fitted dose curve at least 0.9, where 1 is the maximum; inactive = score below 0.9.

Sequence of Paired box protein Pax-6 (Homo sapiens) (P26367 whole entry, looked up): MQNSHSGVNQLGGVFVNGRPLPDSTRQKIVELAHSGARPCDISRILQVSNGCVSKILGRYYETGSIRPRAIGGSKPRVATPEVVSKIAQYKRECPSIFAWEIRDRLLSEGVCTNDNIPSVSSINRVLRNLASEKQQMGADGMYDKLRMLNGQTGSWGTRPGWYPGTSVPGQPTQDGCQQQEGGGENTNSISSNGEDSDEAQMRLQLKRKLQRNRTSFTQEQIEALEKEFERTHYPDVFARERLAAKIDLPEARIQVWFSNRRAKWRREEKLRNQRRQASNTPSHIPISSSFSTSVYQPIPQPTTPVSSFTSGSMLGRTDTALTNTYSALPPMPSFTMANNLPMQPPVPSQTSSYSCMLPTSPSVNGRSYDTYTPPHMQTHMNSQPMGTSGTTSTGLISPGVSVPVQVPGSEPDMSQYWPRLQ
Sequence of Heat shock factor protein 1 (Homo sapiens) (Q00613 whole entry, looked up, the tested form may be a part): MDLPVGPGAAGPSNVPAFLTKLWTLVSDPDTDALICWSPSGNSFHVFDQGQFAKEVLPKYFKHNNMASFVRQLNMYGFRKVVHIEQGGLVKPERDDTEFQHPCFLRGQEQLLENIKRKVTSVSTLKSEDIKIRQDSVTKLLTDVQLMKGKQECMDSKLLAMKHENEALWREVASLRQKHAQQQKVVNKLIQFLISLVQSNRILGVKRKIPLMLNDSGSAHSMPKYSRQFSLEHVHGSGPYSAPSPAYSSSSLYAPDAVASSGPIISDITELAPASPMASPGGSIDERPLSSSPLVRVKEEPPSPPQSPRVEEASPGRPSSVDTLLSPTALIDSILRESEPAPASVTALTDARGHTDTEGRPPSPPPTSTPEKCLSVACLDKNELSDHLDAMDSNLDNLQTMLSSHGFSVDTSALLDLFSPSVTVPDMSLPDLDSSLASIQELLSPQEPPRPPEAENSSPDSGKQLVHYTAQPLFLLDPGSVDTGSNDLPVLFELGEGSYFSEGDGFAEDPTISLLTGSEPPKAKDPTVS
Sequence of Hypoxia-inducible factor 1-alpha (Homo sapiens) (Q16665 whole entry, looked up): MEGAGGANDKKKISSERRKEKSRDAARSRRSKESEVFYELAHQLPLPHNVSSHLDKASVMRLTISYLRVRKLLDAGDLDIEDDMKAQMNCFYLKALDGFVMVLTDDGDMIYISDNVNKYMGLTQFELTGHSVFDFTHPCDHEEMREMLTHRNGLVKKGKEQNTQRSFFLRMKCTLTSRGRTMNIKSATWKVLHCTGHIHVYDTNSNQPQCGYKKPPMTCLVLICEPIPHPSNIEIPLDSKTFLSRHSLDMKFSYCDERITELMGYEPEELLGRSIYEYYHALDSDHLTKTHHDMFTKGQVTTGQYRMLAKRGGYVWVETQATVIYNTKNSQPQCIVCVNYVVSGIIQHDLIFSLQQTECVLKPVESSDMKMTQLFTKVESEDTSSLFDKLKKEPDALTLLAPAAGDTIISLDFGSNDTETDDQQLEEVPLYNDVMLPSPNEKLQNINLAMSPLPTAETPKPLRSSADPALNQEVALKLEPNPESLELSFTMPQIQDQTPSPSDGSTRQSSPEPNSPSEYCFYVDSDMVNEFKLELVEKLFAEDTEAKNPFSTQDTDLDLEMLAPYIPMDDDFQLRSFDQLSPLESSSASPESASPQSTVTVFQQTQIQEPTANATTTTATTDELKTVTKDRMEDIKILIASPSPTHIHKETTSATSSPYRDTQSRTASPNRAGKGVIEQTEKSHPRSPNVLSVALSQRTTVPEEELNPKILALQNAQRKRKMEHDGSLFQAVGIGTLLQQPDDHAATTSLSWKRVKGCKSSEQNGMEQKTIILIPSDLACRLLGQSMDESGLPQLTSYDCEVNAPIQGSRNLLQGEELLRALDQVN
Sequence of Signal transducer and activator of transcription 3 (Homo sapiens) (P40763 whole entry, looked up): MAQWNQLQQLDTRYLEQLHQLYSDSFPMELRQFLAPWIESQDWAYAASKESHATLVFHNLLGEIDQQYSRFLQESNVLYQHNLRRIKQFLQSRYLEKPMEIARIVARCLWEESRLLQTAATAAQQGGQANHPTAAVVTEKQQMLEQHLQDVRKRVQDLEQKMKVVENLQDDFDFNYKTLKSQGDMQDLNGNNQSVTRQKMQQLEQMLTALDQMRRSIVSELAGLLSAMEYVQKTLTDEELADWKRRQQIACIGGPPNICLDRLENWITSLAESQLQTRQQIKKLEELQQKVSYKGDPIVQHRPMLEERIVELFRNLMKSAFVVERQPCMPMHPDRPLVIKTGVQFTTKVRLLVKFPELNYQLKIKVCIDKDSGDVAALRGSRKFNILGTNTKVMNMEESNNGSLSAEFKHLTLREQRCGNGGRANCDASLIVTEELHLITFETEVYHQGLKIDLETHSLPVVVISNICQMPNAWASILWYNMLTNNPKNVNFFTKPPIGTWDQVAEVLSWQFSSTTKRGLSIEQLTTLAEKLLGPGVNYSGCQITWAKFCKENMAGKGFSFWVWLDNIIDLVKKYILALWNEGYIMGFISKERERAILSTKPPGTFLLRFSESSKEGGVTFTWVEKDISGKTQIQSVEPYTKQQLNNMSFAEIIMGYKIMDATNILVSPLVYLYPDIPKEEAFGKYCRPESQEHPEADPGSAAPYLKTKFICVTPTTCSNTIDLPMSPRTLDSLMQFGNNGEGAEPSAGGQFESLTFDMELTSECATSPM

With `c1ccc2n[nH]nc2c1`, the call in test [1], in test [2], in test [3], in test [4], in [5] and in test [6] was inactive. Besides, the compound was called inactive in test [7], in test [8], in test [9], in test [10], in [11] and in [12]. Moreover, the result in test [13], in test [14] and in test [15] was inactive.

As to `CC[C@@H]1C[C@H](N(Cc2cc(C(F)(F)F)cc(C(F)(F)F)c2)C(C)=O)c2cc(C(F)(F)F)ccc2N1C(=O)OC(C)C`, the outcome in test [1], in test [2], in test [3], in test [4], in [16] and in [5] was inactive. Further, the call in test [6], in test [7], in test [9], in [11], in [12] and in test [13] was inactive. The compound was called inactive in [14], in [15] and in [17]. Moreover, the AC50 in test [8] was 0.181 µM (active); in [10] it was 0.0676 µM (active).

As for `CN1C(=O)CC[C@H]1c1cccnc1`, the compound was classed as inactive in test [2], in test [3], in test [4], in test [5], in test [6] and in [7]. Further, the result in test [8], in test [9], in test [10], in test [12], in [13] and in [14] was inactive. In addition, the compound was classed as inactive in [15] and in test [18].

Consider `Oc1ccccc1`, for which the outcome in test [19], in test [2], in test [3], in test [4], in test [16] and in test [5] was inactive. The call in [7], in test [8], in [9], in [10], in test [11] and in test [12] was inactive. The result in [13], in [14], in [15] and in test [18] was inactive.

In the case of `CC(C)(C)c1cc(/C=C2\SC(N)=NC2=O)cc(C(C)(C)C)c1O`, the AC50 in test [19] is 8.2 µM (active); in [2] it was 11 µM (active); in test [6], 20 µM (active); in test [7] it was 15 µM (active); in test [9], 14.5 µM (active); in test [10], 1.2 µM (active). For the same compound, the AC50 in [14] was 18.2 µM (active). The outcome in [1], in test [3], in [4], in [5], in [20] and in [12] was inactive. For the same compound, the compound was called inactive in test [13], in test [15] and in test [17].

For the compound `Cc1ncc(CO)c(CO)c1O`, the call in test [19], in test [2], in test [3], in test [4], in test [5] and in test [6] was inactive. Moreover, the result in test [7], in test [9], in test [10], in test [11], in test [20] and in test [12] was inactive. The outcome in test [13], in [14], in [15], in test [17] and in test [18] was inactive.

Consider `CCCCCCCCN(C)CCCCCCCC`, for which the call in test [1], in test [2], in test [3], in [4], in [16] and in test [5] was inactive. Besides, the outcome in test [6], in [7], in [8], in test [9], in test [11] and in [20] was inactive. The outcome in test [12], in test [13], in [14], in test [15] and in test [17] was inactive. Also, the half-maximal activity concentration (AC50) in [10] was 26.5 µM (active).
